As a reminder, the AC50 is the concentration at which the activity in the assay is half-maximal.

Structures are written as SMILES. Records with an inconclusive call do not appear. The source made the active and inactive calls. The calls were made as follows: active = hit-call score of the fitted dose curve at least 0.9, where 1 is the maximum; inconclusive = response in the unintended direction; inactive = score below 0.9.

A short description of the first experiment: Tanguay_ZF_120hpf_MORT_legacy: (Legacy) Oregon State University Tanguay Lab 120 Hour Post-fertilization zebrafish Assay for Mortality (AID 2283633). The gist of the method: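 5D WT zebrafish, chorion removed 4 hpf; 1 embryo/well from 6 hpf; static exposure to 120 hpf, 28C, dark, sealed. Final DMSO 0.64%. Readout: binary mortality, brightfield, 24 + 120 hpf; DMSO as negative control.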
Regarding `c1ccc2c(c1)ccc1ccccc12`, the molecule was classed as inactive.
Same read-out and setting: for `O=C(O)c1ccccc1C(c1ccc(O)cc1)c1ccc(O)cc1` the value was “inactive”; for `OCCC(F)(F)C(F)(F)C(F)(F)C(F)(F)C(F)(F)C(F)(F)F`, “inactive”.
With `C[C@@H]1C[C@H]2[C@@H]3CCC4=CC(=O)C=C[C@]4(C)[C@@]3(F)[C@@H](O)C[C@]2(C)[C@@]1(O)C(=O)COP(=O)(O)O`, the result was inactive.
Consider `C#C[C@]1(O)CC[C@H]2[C@@H]3CCC4=CC(=O)CC[C@@H]4[C@H]3CC[C@@]21C`, for which the molecule was classed as inactive.
For the molecule `CCCCCCCCCCCCc1ccccc1S(=O)(=O)O`, the molecule was classed as inactive.
Take `CN1CCC[C@H]1c1cccnc1`: the outcome was inactive.
`COCC(C)OCC(C)O` (configuration not stated): the result was inactive.
As for `CN(C)C=O`, the molecule was classed as inactive.

A short description of another experiment: Tanguay_ZF_120hpf_YSE_legacy: (Legacy) Oregon State University Tanguay Lab 120 Hour Post-fertilization zebrafish Assay for Yolk Sac Edema (AID 2283634).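 As to AC50: actives raise the incidence of yolk sac edema above the DMSO baseline.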 In short, it runs like this:
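Dechorionate (pronase, 4 hpf) → place one 6 hpf embryo per well → static compound exposure, sealed and foil-covered, 28C, to 120 hpf → record yolk sac edema as present or absent. Final DMSO 0.64%.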
Regarding `CC1=C(/C=C/C(C)=C/C=C/C(C)=C/C(=O)O)C(C)(C)CCC1`, the AC50 is 214 nM (active).
On to `CCCCCCCCOC(=O)CCCCCCCCC(=O)OCCCCCCCC`, for which the outcome was inactive.
The same measure, in the same setting: as for `CCOC(=O)CC(O)(CC(=O)OCC)C(=O)OCC`, the entry is “inactive”; as for `CC[C@H](C)[C@@H](C(=O)O)n1sc2ccccc2c1=O`, “inactive”.
With `NC(=O)N(O)[C@@H]1C=C[C@H](Oc2cccc(Oc3ccc(F)cc3)c2)C1`, the result was inactive.
Take `CCCCCCCCCCCCCCCS(=O)(=O)Oc1ccccc1`: the molecule was classed as inactive.
On the same count and under the same terms, as for `CC(=O)NC1(c2cccc(F)c2)CCN(CC[C@@]2(c3ccc(Cl)c(Cl)c3)CN(c3ccccc3)C(=O)CO2)CC1`, the entry is “inactive”.
`CC(C)(C)c1cccc(C(C)(C)C)c1O`: the molecule was classed as inactive.
As for `CCCOc1sc(C(=O)N2CCC(c3cc(CN)ccc3F)CC2)c(C)c1Br`, the molecule was called inactive.
`OC1CCCCC1`: the molecule was classed as inactive.
Same read-out and setting: as for `CC(C)(C)c1cc(C(C)(C)C)c(O)c(C(C)(C)C)c1`, the entry is “inactive”; as for `CCN(CC)CCNc1ccc(CNC=O)c2sc3ccc(OC)cc3c(=O)c12`, “inactive”.
With `CCc1nn(C2CCCCC2)c2cc(C3(C#N)CCC(C(=O)O)CC3)ccc12` (configuration not stated), the AC50 was 324 nM (active).
For `CC(=O)CC(C)(C)O`, the outcome was inactive.
Turning to `CCC(=C(c1ccc(O)cc1)c1ccc(OCCN(C)C)cc1)c1ccccc1`, the call was inactive.
Still for that read-out and setting: as for `CCCCCCC(=O)O`, the entry is “inactive”; as for `C=C(C)C(=O)OCCC(F)(F)C(F)(F)C(F)(F)C(F)(F)C(F)(F)C(F)(F)F`, “inactive”.
With `CC(C)CCCCCCOC(=O)CCCCC(=O)OCCCCCCC(C)C`, the outcome was inactive.
Turning to `c1ccc2c(c1)ccc1ccccc12`, the result was inactive.
As for `O=C(O)c1ccccc1C(c1ccc(O)cc1)c1ccc(O)cc1`, the call was inactive.
With `OCCC(F)(F)C(F)(F)C(F)(F)C(F)(F)C(F)(F)C(F)(F)F`, the result was inactive.
Still for that read-out and setting: for `C[C@@H]1C[C@H]2[C@@H]3CCC4=CC(=O)C=C[C@]4(C)[C@@]3(F)[C@@H](O)C[C@]2(C)[C@@]1(O)C(=O)COP(=O)(O)O` the value was “inactive”.
In the case of `C#C[C@]1(O)CC[C@H]2[C@@H]3CCC4=CC(=O)CC[C@@H]4[C@H]3CC[C@@]21C`, the molecule was called inactive.
Still for that read-out and setting: for `CCCCCCCCCCCCc1ccccc1S(=O)(=O)O` the value was “inactive”; for `CN1CCC[C@H]1c1cccnc1`, “inactive”.
Turning to `ClC1=C(Cl)C(Cl)(Cl)C(Cl)=C1Cl`, the molecule was classed as inactive.
`CN(C)C=O`: the outcome was inactive.

A further experiment is described as follows: Tanguay_ZF_120hpf_AXIS_legacy: (Legacy) Oregon State University Tanguay Lab 120 Hour Post-fertilization zebrafish Assay for Body Axis Malformation (AID 2283635).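 As to AC50: potency for an increased fraction of larvae scored with body axis malformation.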 In short, it runs like this:
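Chorion is removed with pronase at 4 hpf, then single 6 hpf embryos are dosed (final DMSO 0.64%) and held statically at 28C in sealed, foil-covered plates. At 120 hpf body axis malformation is recorded as present or absent.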
Take `CCCCCCCCOC(=O)CCCCCCCCC(=O)OCCCCCCCC`: the result was inactive.
Consider `CCOC(=O)CC(O)(CC(=O)OCC)C(=O)OCC`, for which the result was inactive.
Consider `CC[C@H](C)[C@@H](C(=O)O)n1sc2ccccc2c1=O`, for which the outcome was inactive.
Still for that read-out and setting: for `NC(=O)N(O)[C@@H]1C=C[C@H](Oc2cccc(Oc3ccc(F)cc3)c2)C1` the value was “inactive”; for `CCCCCCCCCCCCCCCS(=O)(=O)Oc1ccccc1`, “inactive”.
With `Cc1cc(C)c(O)c(C)c1`, the molecule was called inactive.
The same measure, in the same setting: for `CCCOc1sc(C(=O)N2CCC(c3cc(CN)ccc3F)CC2)c(C)c1Br` the value was “inactive”; for `OC1CCCCC1`, “inactive”; for `CC(C)(C)c1cc(C(C)(C)C)c(O)c(C(C)(C)C)c1`, “inactive”.
On to `CCN(CC)CCNc1ccc(CNC=O)c2sc3ccc(OC)cc3c(=O)c12`, for which the molecule was called inactive.
Regarding `CCc1nn(C2CCCCC2)c2cc(C3(C#N)CCC(C(=O)O)CC3)ccc12` (configuration not stated), the AC50 was 384 nM (active).
Take `CC(=O)CC(C)(C)O`: the molecule was called inactive.
For `OCCC(F)(F)C(F)(F)C(F)(F)C(F)(F)C(F)(F)C(F)(F)C(F)(F)C(F)(F)F`, the result was inactive.
The same measure, in the same setting: for `CCC(=C(c1ccc(O)cc1)c1ccc(OCCN(C)C)cc1)c1ccccc1` the value was “inactive”.
Regarding `CCCCCCC(=O)O`, the molecule was called inactive.
Still for that read-out and setting: as for `COC(=O)CCCCC(=O)OC`, the entry is “inactive”.
In the case of `C=C(C)C(=O)OCCC(F)(F)C(F)(F)C(F)(F)C(F)(F)C(F)(F)C(F)(F)F`, the molecule was called inactive.
`CCCCOCCO`: the molecule was called inactive.
Consider `c1ccc2c(c1)ccc1ccccc12`, for which the result was inactive.
As to `O=C(O)c1ccccc1C(c1ccc(O)cc1)c1ccc(O)cc1`, the result was inactive.
For the molecule `C[C@@H]1C[C@H]2[C@@H]3CCC4=CC(=O)C=C[C@]4(C)[C@@]3(F)[C@@H](O)C[C@]2(C)[C@@]1(O)C(=O)COP(=O)(O)O`, the outcome was inactive.
Consider `C#C[C@]1(O)CC[C@H]2[C@@H]3CCC4=CC(=O)CC[C@@H]4[C@H]3CC[C@@]21C`, for which the outcome was inactive.
On to `CCCCCCCCCCCCc1ccccc1S(=O)(=O)O`, for which the call was inactive.
Turning to `CN1CCC[C@H]1c1cccnc1`, the molecule was called inactive.
For the molecule `ClC1=C(Cl)C(Cl)(Cl)C(Cl)=C1Cl`, the molecule was classed as inactive.
As for `CN(C)C=O`, the result was inactive.

Source of the values: PubChem BioAssay (EPA / NIEHS).
